# Measurements published in PubChem BioAssay (NCATS).
# Records with an inconclusive call do not appear. Active and inactive are the calls of the source. Calls come from the whole dose curve; as a rule, active = well fitted cell-killing curve with a large enough effect; inconclusive = small, poorly fitted or top-dose-only effect, or effect the other way; inactive = no such curve, though single readings can be large or run the other way. Where a SMILES comes first, the peptide text is derived from it. Bridges are numbered along the chain shown (N, C = ends). [ ]: non-standard residue; d: D form. hArg = N=C(N)NCCCC[C@H](N)C(=O)O; Mpa = O=C(O)CCS
# Assay: qHTS assay to identify small molecule inhibitors of chordoma cells - UCH-1 (AID 1259355); note: nearly all actives have a fitted effect of over 55% in size
# Details: UCH-1 chordoma viability, CellTiter-Glo, 48 h, combination, with auranofin plus four topoisomerase inhibitors; series mostly up to 46.1 µM
# Text: NIH Chemical Genomics Center [NCGC]
# Chordoma is a rare and slow growing tumor that can occur anywhere along the spine, from the base of the skull to the tailbone. Current treatment options for chordoma is surgery and radiation therapy for those who are not candidates for surgery. But chordomas tend to return in the same location or surrounding areas of the original tumor after surgery and/or radiation. Chemotherapy can slow down the progression of the tumor. As chordoma is slow growing, the general cytotoxic agents that kill fast growing cells are ineffective, and some patients have been reported to respond to molecularly targeted drugs.
# NCATS Pharmaceutical Collection (NPC) containing approximately 3000 clinically approved and investigational drugs were used to screen at 15 concentrations in a chordoma cell lines, UCH-1, to identify small molecule compounds that can inhibit chordoma cell growth.
# NCGC Assay Protocol Summary:
# Human chordoma cell line UCH-1 was dispensed at 800 per well in 4uL of culture medium into white solid bottom 1536-well plates (Corning Life Sciences, Corning, NY) using a Multidrop Combi (Thermo Scientific, Waltham, MA) dispenser. The assay plates were incubated at 37 C and 5% CO2 for an overnight, and then 23nL of compounds dissolved in DMSO and positive control were transferred using a Pintool station (Wako, San Diego, CA). Compound treatment was followed by the addition of 1uL of the combination compounds (1uM Auranofin, 500nM each of Camptothecin, Doxorubicin, Rubitecan, and Topotecan) and assay medium to each well of the assay plates using Flying Reagent Dispenser (FRD, Aurora Discovery, San Diego, CA). The assay plates were incubated at 37 C and 5% CO2 for 48hr. Then 5uL of CellTiter-Glo reagent (Promega Corporation, Madison, WI) was added to each well of the assay plates using FRD. After 30min incubation at room temperature, the luminescence signal was quantified using a ViewLux plate reader (PerkinElmer, Shelton, CT).
row,Structure (SMILES),outcome
1,CC[C@H](C)[C@H](N)C(=O)O,inactive
2,CCOc1ccccc1O[C@H](c1ccccc1)[C@H]1CNCCO1,inactive
3,O=c1[nH]c(=O)n([C@H]2C[C@H](O)[C@@H](CO)O2)cc1I,inactive
4,CC(=O)N(CC(O)CN(C(C)=O)c1c(I)c(C(=O)NCC(O)CO)c(I)c(C(=O)NCC(O)CO)c1I)c1c(I)c(C(=O)NCC(O)CO)c(I)c(C(=O)NCC(O)CO)c1I (stereo not given),inactive
5,O=C(CCBr)N1CCN(C(=O)CCBr)CC1,inactive
6,Cc1c(NC(C)C)c(=O)n(-c2ccccc2)n1C,inactive
7,COC(=O)N/N=C/c1c[n+]([O-])c2ccccc2[n+]1[O-],inactive
8,O=C(O)CCC(=O)O,inactive
9,Cc1c(C)c2c(c(C)c1OC(=O)c1cccnc1)CC[C@@](C)(CCC[C@H](C)CCC[C@H](C)CCCC(C)C)O2,inactive
10,CC[C@]12CCCN3CCc4c(n(c5ccccc45)[C@@](O)(C(=O)OC)C1)[C@@H]32,inactive
11,COc1ccc(C(=O)N2CCN(CC(=O)N3CCOCC3)CC2)cc1,inactive
12,C[N+](C)(C)CC[N+]1(C)Cc2c(Cl)c(Cl)c(Cl)c(Cl)c2C1,inactive
13,CC[N+](C)(CC)CCOC(=O)C1c2ccccc2Oc2ccccc21,inactive
14,CCS(=O)(=O)CCn1c([N+](=O)[O-])cnc1C,inactive
15,CC(=O)N1C[C@H](O)C[C@H]1C(=O)O,inactive
16,CC(=O)Nc1ccc(OCCOCCOc2ccc(NC(C)=O)cc2)cc1,inactive
17,CNc1c2c(nn1C)CCCC2,inactive
18,COCC(=O)Nc1c(I)c(C(=O)NCC(O)CO)c(I)c(C(=O)N(C)CC(O)CO)c1I (stereo not given),inactive
19,NC(=O)[C@@H]1CSSCCC(=O)N[C@@H](CCCCN=C(N)N)C(=O)NCC(=O)N[C@@H](CC(=O)O)C(=O)N[C@@H](Cc2c[nH]c3ccccc23)C(=O)N2CCC[C@H]2C(=O)N1 ([Mpa][hArg]GDWPC-NH2; disulfide 1-7),inactive
20,C[C@@H](N)C(=O)O,inactive

row,Structure (SMILES),outcome
1,CO[C@@]1(NC(=O)C(C(=O)O)c2ccc(O)cc2)C(=O)N2C(C(=O)O)=C(CSc3nnnn3C)CO[C@@H]21 (stereo not given in full),inactive
2,Cc1cc(-n2nc3ccc(Cl)cc3n2)c(O)c(C(C)(C)C)c1,inactive
3,Cn1cc(C(=O)[C@@H]2CCc3nc[nH]c3C2)c2ccccc21,inactive
4,CC(=O)N[C@@H](CC(C)C)C(=O)O,inactive
5,CCOc1cc(NC(C)=O)ccc1C(=O)OC,inactive
6,CC(N)CCCC(C)(C)O (stereo not given),inactive
7,C[C@]1(Cn2ccnn2)[C@H](C(=O)O)N2C(=O)C[C@H]2S1(=O)=O,inactive
8,NC(=O)N[C@@H](CCC(=O)O)C(=O)O,inactive
9,C[C@H]1COc2c(C3(N)CC3)c(F)cc3c(=O)c(C(=O)O)cn1c23,inactive
10,CC(=O)OCC(=O)[C@@]1(O)CC[C@H]2[C@@H]3CCC4=CC(=O)C=C[C@]4(C)[C@@]3(F)[C@@H](O)C[C@@]21C,inactive
11,CCCCCCCCCCCCCCCCC(C(=O)O)C(O)(CC(=O)O)C(=O)O (stereo not given),inactive
12,Cc1ccc(C(C)C)c(O)c1,inactive
13,O=C(O)CCCc1ccccc1,inactive
14,COc1ccc2cc(CCC(C)=O)ccc2c1,inactive
15,NS(=O)(=O)c1cc2c(cc1C(F)(F)F)NCNS2(=O)=O,inactive
16,CN1CC(=O)NC1=N,inactive
17,CC1(c2ccccc2)OC(C(=O)O)=CC1=O (stereo not given),inactive
18,CCOC(=O)[C@H](CCc1ccccc1)N[C@@H](C)C(=O)N1CCC[C@H]1C(=O)O,inactive
19,O=c1[nH]c(=O)c2ccccc2o1,inactive
20,CCCCCCCCCCCCCCCCN,inactive
